Values joined by “and” are separate entries in the source; they are usually repeats but may differ in a detail not shown here. Equal entries are not always repeated. Results filed as inconclusive are left out. Some structures have more than one record in an assay (separate samples or runs), and their calls can disagree. Active and inactive are the calls of the source. How the source made its calls, unless noted: active means hit-call score of the fitted dose curve at least 0.9, where 1 is the maximum; inconclusive means response in the unintended direction; inactive means score below 0.9.
Tests used:
[1] = read-out: TIMP1, TIMP1 (gene 7076); experiment: LTEA_HepaRG_TIMP1: Life Technologies and Expression Analysis (LTEA) Assay for TIMP1 using HepaRG (AID 2283534; active means hit-call score of the fitted dose curve at least 0.9, where 1 is the maximum; inactive means score below 0.9); details: mRNA level, 48 h; actives raise or lower the signal
Method in brief: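 TIMP1 induction or repression in HepaRG cells after 48 h chemical exposure (eight concentrations, highest 100 uM), assessed by normalized qRT-PCR with bidirectional fitting to DMSO controls.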

[2] = read-out: Tumor necrosis factor receptor 1 (TNFRSF1A), TNFRSF1A (gene 7132); experiment: LTEA_HepaRG_TNFRSF1A: Life Technologies and Expression Analysis (LTEA) Assay for Tumor necrosis factor receptor 1 (TNFRSF1A) using HepaRG (AID 2283535; active means hit-call score of the fitted dose curve at least 0.9, where 1 is the maximum; inactive means score below 0.9); details: mRNA level, 48 h; actives raise or lower the signal
Method in brief: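 Assay uses 48 h chemical treatment of differentiated HepaRG monolayers, tested in duplicate at eight concentrations from 100 uM downward in 0.5% DMSO. mRNA is normalized to ACTB, GAPDH and POLR2A, with induction or suppression fitted relative to vehicle.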

[3] = read-out: Cellular tumor antigen p53 (Homo sapiens) (UniProt P04637); experiment: LTEA_HepaRG_TP53: Life Technologies and Expression Analysis (LTEA) Assay for Tumor Protein P53 (TP53) using HepaRG (AID 2283537; active means hit-call score of the fitted dose curve at least 0.9, where 1 is the maximum; inactive means score below 0.9); details: mRNA level, 48 h; actives raise or lower the signal
Method in brief: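 TP53 transcript measured by qRT-PCR, normalized to three housekeeping genes, after 48 h treatment of human HepaRG cultures with chemicals from 100 uM downward in half-log steps (0.5% DMSO vehicle, serum-free induction medium). Up- or down-regulation fitted against DMSO.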

[4] = read-out: UDP glucuronosyltransferase (UGT1A1), UGT1A1 (gene 54658); experiment: LTEA_HepaRG_UGT1A1: Life Technologies and Expression Analysis (LTEA) Assay for UDP glucuronosyltransferase (UGT1A1) using HepaRG (AID 2283538; active means hit-call score of the fitted dose curve at least 0.9, where 1 is the maximum; inactive means score below 0.9); details: mRNA level, 48 h; actives raise or lower the signal
Method in brief: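 mRNA induction or loss of UGT1A1, by TaqMan qRT-PCR, in duplicate HepaRG wells after 48 h exposure to half-log dilutions topping at 100 uM; DMSO (0.5%) served as baseline.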

[5] = read-out: UDP glucuronosyltransferase (UGT1A6), UGT1A6 (gene 54578); experiment: LTEA_HepaRG_UGT1A6: Life Technologies and Expression Analysis (LTEA) Assay for UDP glucuronosyltransferase (UGT1A6) using HepaRG (AID 2283539; active means hit-call score of the fitted dose curve at least 0.9, where 1 is the maximum; inactive means score below 0.9); details: mRNA level, 48 h; actives raise or lower the signal
Method in brief: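 Measures mRNA change in HepaRG hepatic cells exposed 48 h to chemicals (eight-point, maximum 100 uM, 0.5% DMSO vehicle) in serum-free induction medium. Expression normalized to endogenous controls; DMSO served as negative control and baseline.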

[6] = read-out: X-box binding protein 1 (XBP1), XBP1 (gene 7494); experiment: LTEA_HepaRG_XBP1: Life Technologies and Expression Analysis (LTEA) Assay for X-box binding protein 1 (XBP1) using HepaRG (AID 2283540; active means hit-call score of the fitted dose curve at least 0.9, where 1 is the maximum; inactive means score below 0.9); details: mRNA level, 48 h; actives raise or lower the signal
Method in brief: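 Eight concentrations (half-log, highest 100 uM, 0.5% DMSO) tested in duplicate on HepaRG cells over 48 h in serum-free induction medium; qRT-PCR of XBP1 normalised to ACTB, GAPDH, POLR2A.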

[7] = LTEA_HepaRG_LDH_cytotoxicity: Cytotoxicity Assessment in the Life Technologies and Expression Analysis (LTEA) Assay (AID 2283563);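 on AC50: LDH activity released into spent culture medium as a marker of cell death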
Method in brief: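 Spent-medium LDH after 48 h chemical exposure of HepaRG cells in serum-free induction medium; eight concentrations, half-log dilutions from 100 uM, duplicate wells, fitted upward relative to 0.5% DMSO.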

[8] = TOX21_p53_BLA_p2_viability: Viability Assessment in the Tox21 HCT-116 p53 Agonism Beta-lactamase Assay, Phase 2 (AID 2283591);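 further: compound exposure lasted 16 h at 37 °C; actives lower the ATP signal meaning cytotoxicity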
Method in brief: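 HCT116 p53-bla cells, 4000/well, dosed after 5 h plating (217-fold dilution of DMSO stocks) and incubated 16 h at 37C. Viability taken as cellular ATP by CellTiter-Glo luminescence after 30 min RT; signal loss marks cytotoxicity.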

[9] = TOX21_p53_BLA_p3_viability: Viability Assessment in the Tox21 HCT-116 p53 Agonism Beta-lactamase Assay, Phase 3 (AID 2283593);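 further: cells exposed to compound for 16 h before reading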
Method in brief: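 HCT116 cells, 4000/well, dosed 5 h after plating by pin transfer (217-fold dilution from DMSO stock) and incubated 16 h at 37C, 5% CO2. Viability read as ATP luminescence with CellTiter-Glo after 30 min at room temperature.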

[10] = target: Cellular tumor antigen p53 (Homo sapiens) (UniProt P04637); experiment: TOX21_p53_BLA_p3_ratio: Tox21 HCT-116 p53 Agonism Beta-lactamase Assay, Ratio, Phase 3 (AID 2283596)
Cellular tumor antigen p53 (Homo sapiens), sequence (P04637 whole entry, looked up): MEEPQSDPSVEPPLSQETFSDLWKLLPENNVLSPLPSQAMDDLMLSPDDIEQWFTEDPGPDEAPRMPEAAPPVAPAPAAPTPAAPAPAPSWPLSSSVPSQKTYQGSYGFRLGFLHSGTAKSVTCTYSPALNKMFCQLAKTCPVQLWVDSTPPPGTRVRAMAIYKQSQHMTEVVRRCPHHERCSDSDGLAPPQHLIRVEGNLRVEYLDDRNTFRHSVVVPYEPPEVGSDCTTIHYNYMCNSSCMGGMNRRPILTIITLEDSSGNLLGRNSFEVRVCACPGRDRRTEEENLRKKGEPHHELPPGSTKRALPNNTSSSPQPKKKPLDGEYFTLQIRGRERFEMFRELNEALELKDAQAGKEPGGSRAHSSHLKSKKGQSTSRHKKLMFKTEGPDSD
Method in brief: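 Cells were seeded at 4000/well, rested 5 h at 37C, then dosed with DMSO compound solutions (217-fold dilution) for 16 h. CCF4-AM substrate was loaded for 2 h at room temperature, and the 460/530 nm emission ratio was fitted for gain of signal versus DMSO.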

[11] = TOX21_p53_BLA_p4_viability: Viability Assessment in the Tox21 HCT-116 p53 Agonism Beta-lactamase Assay, Phase 4 (AID 2283597);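 further: hits lower the luminescence signal meaning cytotoxicity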
Method in brief: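 In this multiplexed secondary endpoint, HCT116 cells (4000 per well, compound at 5 h, 16 h treatment) received CellTiter-Glo after the beta-lactamase read. Luminescence after 30 min RT reflects ATP, and falling signal marks cytotoxicity.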

[12] = target: Cellular tumor antigen p53 (Homo sapiens) (UniProt P04637); experiment: TOX21_p53_BLA_p5_ratio: Tox21 HCT-116 p53 Agonism Beta-lactamase Assay, Ratio, Phase 5 (AID 2283599)
Method in brief: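 HCT-116 p53-bla cells (4000/well) plated 5 h, dosed with compound (217-fold DMSO dilution) for 16 h at 37 C; CCF4-AM substrate 2 h at room temperature. Activity is the 460/530 nm emission ratio (405 nm excitation), fitted in gain-of-signal direction versus DMSO.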

[13] = target: Cellular tumor antigen p53 (Homo sapiens) (UniProt P04637); experiment: TOX21_p53_BLA_p4_ratio: Tox21 HCT-116 p53 Agonism Beta-lactamase Assay, Ratio, Phase 4 (AID 2283601)
Method in brief: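 HCT-116 p53 beta-lactamase reporter cells (4000/well) preincubated 5 h, then compound (217-fold dilution of DMSO stock) for 16 h at 37C. CCF4-AM substrate added 2 h at room temperature; 460/530 nm emission ratio fitted upward versus DMSO.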

[14] = Tanguay_ZF_120hpf_MORT_legacy: (Legacy) Oregon State University Tanguay Lab 120 Hour Post-fertilization zebrafish Assay for Mortality (AID 2283633);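 on AC50: fitted as increase in binary mortality versus DMSO negative control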
Method in brief: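 Single dechorionated Tropical 5D embryos were held with test chemical (0.64% DMSO final) from 6 to 120 hpf at 28C under foil. Deaths at 24 or 120 hpf were recorded as binary calls, analysed for increase over DMSO controls.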

[15] = Tanguay_ZF_120hpf_YSE_legacy: (Legacy) Oregon State University Tanguay Lab 120 Hour Post-fertilization zebrafish Assay for Yolk Sac Edema (AID 2283634);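 on AC50: actives raise the incidence of yolk sac edema above the DMSO baseline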
Method in brief: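 Single dechorionated embryos were held in sealed plates at 28C with test chemical (0.64% DMSO final) from 6 hpf until 120 hpf. Edema of the yolk sac was then recorded as a binary endpoint; non-mortality endpoints were skipped for dead embryos.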

[16] = Tanguay_ZF_120hpf_AXIS_legacy: (Legacy) Oregon State University Tanguay Lab 120 Hour Post-fertilization zebrafish Assay for Body Axis Malformation (AID 2283635);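 on AC50: potency for an increased fraction of larvae scored with body axis malformation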
Method in brief: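 Each dechorionated embryo was exposed alone from 6 hpf, with DMSO at 0.64% (vol/vol) and trimethyltin chloride 5 uM as positive control. Axis malformation was recorded at 120 hpf unless the embryo had died.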

[17] = Tanguay_ZF_120hpf_EYE_legacy: (Legacy) Oregon State University Tanguay Lab 120 Hour Post-fertilization zebrafish Assay for Eye Malformation (AID 2283636);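 further: binary presence or absence of eye malformation scored by brightfield in 120 hpf larvae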
Method in brief: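 5D wild-type embryos, pronase-dechorionated at 4 hpf; static exposure 6–120 hpf, 28C, dark; DMSO 0.64% final; 5uM trimethyltin chloride positive control. Binary eye-defect scoring at 120 hpf; dead embryos not scored.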

[18] = Tanguay_ZF_120hpf_SNOU_legacy: (Legacy) Oregon State University Tanguay Lab 120 Hour Post-fertilization zebrafish Assay for Snout Malformation (AID 2283637)
Method in brief: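 Binary brightfield scoring of snout malformation at 120 hpf. Dechorionated 5D wild-type embryos, one per well, static exposure from 6 hpf at 28C, sealed and dark; final DMSO 0.64% (vol/vol), DMSO as baseline; 5uM trimethyltin chloride positive control.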

[19] = read-out: Thyroid Hormone Responsive (THRSP), THRSP (gene 7069); experiment: LTEA_HepaRG_THRSP: Life Technologies and Expression Analysis (LTEA) Assay for Thyroid Hormone Responsive (THRSP) using HepaRG (AID 2283536; active means hit-call score of the fitted dose curve at least 0.9, where 1 is the maximum; inactive means score below 0.9); details: mRNA level, 48 h; actives raise or lower the signal
Method in brief: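 qRT-PCR read-out (Fluidigm TaqMan), housekeeping-normalized (ACTB/GAPDH/POLR2A). HepaRG, 48 h chemical exposure, 8-pt half-log series from 100 uM in 0.5% DMSO, duplicates. Bidirectional curve fit vs 0.5% DMSO baseline.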

[20] = target: Cellular tumor antigen p53 (Homo sapiens) (UniProt P04637); experiment: TOX21_p53_BLA_p2_ratio: Tox21 HCT-116 p53 Agonism Beta-lactamase Assay, Ratio, Phase 2 (AID 2283592)
Method in brief: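 DMSO-normalized, positive-direction endpoint derived from the 460 nm/530 nm FRET ratio in HCT116 p53 beta-lactamase reporter cells exposed 16 h at 37C and loaded with CCF4-AM for 2 h.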

Measured: AC50

CCCCC(CC)COC(=O)c1ccccc1C(=O)O (stereo not drawn)
active: [4] 64.9 µM
not listed: [19] | [20]
inactive: all other assays above

N[C@@H](Cc1cc(I)c(Oc2ccc(O)c(I)c2)c(I)c1)C(=O)O
inactive: [1] | [2] | [3] | [6] | [7] | [8] | [9] | [10] | [11] | [12] | [13]
active: [4] 40 µM | [5] 40 µM | [12] 36.8 µM | [13] 34.8 µM | [14] 0.233 µM | [16] 0.000818 µM | [17] 0.00251 µM | [18] 0.00111 µM

O=C(Nc1ccc([N+](=O)[O-])cc1Cl)c1cc(Cl)ccc1O
active: [1] 3.18 µM | [2] 10.1 µM | [4] 3.65 µM | [5] 3.63 µM | [6] 1.97 µM | [7] 4.38 µM | [8] 129 nM and 152 nM | [9] 159 nM and 156 nM | [10] 299 nM and 230 nM | [11] 235 nM and 92 nM | [12] 315 nM and 320 nM | [13] 0.317 µM
inactive: [3] | [13] | [14] | [16] | [17] | [18]

CCOC(=O)c1ccc(O)cc1
active: [18] 24.5 µM
not listed: [15] | [19] | [20]
inactive: all other assays above

CCCCCCC(C)OC(=O)COc1nc(F)c(Cl)c(N)c1Cl (stereo not drawn)
active: [8] 70.8 µM | [11] 76.9 µM | [13] 87.2 µM
not listed: [9] | [15] | [18] | [20]
inactive: all other assays above

Cc1nn(C)c(Oc2ccccc2)c1C=NOCc1ccc(C(=O)OC(C)(C)C)cc1
active: [1] 6.47 µM | [3] 6.96 µM | [4] 2.29 µM | [5] 1.61 µM | [7] 8.6 µM | [14] 3.26 µM
not listed: [15] | [19] | [20]
inactive: all other assays above

CCOC(=O)C(C)Oc1ccc(Oc2cnc3cc(Cl)ccc3n2)cc1 (stereo not drawn)
inactive: [1] | [2] | [19] | [4] | [5] | [6] | [7] | [14] | [16] | [17] | [18]

O=C(O)c1ccccc1
not listed: [15] | [19]
inactive: all other assays above

CCCOC(=O)NCCCN(C)C
not listed: [11] | [15] | [18] | [20]
inactive: all other assays above

c1ccc(Nc2ccccc2)cc1
active: [14] 26.2 µM | [15] 12.2 µM | [18] 36.6 µM
not listed: [10] | [17] | [20]
inactive: all other assays above

CCCN(CCC)C(=O)SCC
not listed: [8] | [12] | [15] | [17] | [20]
inactive: all other assays above

N#CSCSc1nc2ccccc2s1
active: [19] 77.7 µM | [7] 75 µM | [14] 0.539 µM
inactive: [1] | [2] | [4] | [5] | [6] | [16] | [17] | [18]

O=C(c1ccc(O)cc1O)c1ccc(O)cc1O
active: [10] 73.8 µM and 73.3 µM | [12] 76.4 µM and 74.5 µM
not listed: [8] | [9] | [11] | [15] | [20]
inactive: all other assays above

From PubChem BioAssay (EPA / NIEHS)
